Reference: PubChem BioAssay (NCATS)
Records with an inconclusive call do not appear. Activity calls are given as the source filed them. Unless noted, calls come from the whole dose curve; as a rule, active = well fitted curve in the direction sought with a large enough effect; inconclusive = small, poorly fitted or top-dose-only effect, or another doubt; inactive = no such curve, though single readings can be large; an effect the other way counts as inactive or inconclusive.

How the values were obtained:
[1] = target: Cytochrome P450 3A4 (Homo sapiens) (UniProt P08684); test: qHTS Assay for Inhibitors and Substrates of Cytochrome P450 3A4 (AID 884); note: % is set by controls: 0 for no effect and ±100 for the full control effect; nearly all actives have a fitted effect of over 50% in size
Sequence of Cytochrome P450 3A4 (Homo sapiens) (P08684 whole entry, looked up): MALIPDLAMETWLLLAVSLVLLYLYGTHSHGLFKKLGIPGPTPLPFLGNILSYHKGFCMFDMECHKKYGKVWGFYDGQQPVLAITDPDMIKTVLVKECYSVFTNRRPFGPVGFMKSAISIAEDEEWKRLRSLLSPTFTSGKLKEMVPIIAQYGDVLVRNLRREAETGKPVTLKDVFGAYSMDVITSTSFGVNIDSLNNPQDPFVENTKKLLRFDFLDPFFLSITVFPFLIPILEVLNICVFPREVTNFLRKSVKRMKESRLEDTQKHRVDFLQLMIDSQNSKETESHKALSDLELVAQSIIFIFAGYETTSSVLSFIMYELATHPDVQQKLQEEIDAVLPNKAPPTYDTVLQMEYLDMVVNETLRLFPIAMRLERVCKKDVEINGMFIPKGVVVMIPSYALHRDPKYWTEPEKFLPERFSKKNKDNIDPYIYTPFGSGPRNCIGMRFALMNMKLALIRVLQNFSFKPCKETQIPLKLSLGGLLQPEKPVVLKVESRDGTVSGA
Summary of the method: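 20 nM human CYP3A4 with 25 uM Luciferin-PPXE (at KM) in 200 mM KPO4, preincubated 10 min with compound; NADPH regeneration started a 60 min RT reaction. Luciferin detected by luminescence, normalized to 57 uM ketoconazole as full inhibition.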

[2] = qHTS Assay for Lipid Storage Modulators (AID 1519; calls by dose curve; for activity change, negative = inhibition: % is set by controls: 0 for no effect and ±100 for the full control effect); settings: Drosophila S3 cells, BODIPY lipid droplet/cell ratio, laser cytometry, cells loaded with oleic acid
Summary of the method: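 Cells seeded at 5,000 per well were treated with compounds over a concentration series and loaded with oleic acid (400 uM, as added). Lipid droplet fluorescence (488 nm excitation, 500-530 nm channel) was read by laser-scanning cytometry and normalized to 20 uM Triacsin C.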

[3] = target: Ubiquitin carboxyl-terminal hydrolase 1 (Homo sapiens) (UniProt O94782); test: Inhibitors of USP1/UAF1: Pilot qHTS (AID 504865); note: nearly all actives have a fitted effect of over 35% in size; note: potency is the fitted concentration of half-maximal effect
Sequence of Ubiquitin carboxyl-terminal hydrolase 1 (Homo sapiens) (O94782 whole entry, looked up): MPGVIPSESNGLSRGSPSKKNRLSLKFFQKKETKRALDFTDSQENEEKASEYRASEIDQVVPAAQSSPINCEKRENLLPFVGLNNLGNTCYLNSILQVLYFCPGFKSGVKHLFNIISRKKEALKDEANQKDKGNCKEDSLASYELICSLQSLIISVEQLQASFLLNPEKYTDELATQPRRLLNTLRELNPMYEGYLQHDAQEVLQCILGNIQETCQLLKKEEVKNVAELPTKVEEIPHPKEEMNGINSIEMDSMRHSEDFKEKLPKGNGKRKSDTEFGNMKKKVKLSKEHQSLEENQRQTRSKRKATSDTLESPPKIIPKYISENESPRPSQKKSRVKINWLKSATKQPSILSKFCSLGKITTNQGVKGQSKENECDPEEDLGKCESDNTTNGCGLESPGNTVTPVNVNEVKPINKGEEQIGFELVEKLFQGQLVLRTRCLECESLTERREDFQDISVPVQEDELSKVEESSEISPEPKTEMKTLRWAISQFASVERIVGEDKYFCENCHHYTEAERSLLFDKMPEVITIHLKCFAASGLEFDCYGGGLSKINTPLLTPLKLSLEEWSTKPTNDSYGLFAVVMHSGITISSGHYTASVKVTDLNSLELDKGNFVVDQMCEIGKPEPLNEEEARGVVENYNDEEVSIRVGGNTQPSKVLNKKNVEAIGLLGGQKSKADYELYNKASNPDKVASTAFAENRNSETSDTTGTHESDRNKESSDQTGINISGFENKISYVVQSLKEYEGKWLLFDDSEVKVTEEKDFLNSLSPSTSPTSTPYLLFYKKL
Summary of the method: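 Deubiquitinase activity followed as kinetic rhodamine fluorescence release from 150 nM Ub-Rho. 1 nM USP1/UAF1 with compound, after 15 min room-temperature preincubation, in HEPES pH 7.8 buffer containing TCEP, EDTA, BSA and Tween-20.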

[4] = target: DNA dC->dU-editing enzyme APOBEC-3G (Homo sapiens) (UniProt Q9HC16); test: qHTS for inhibitors of Vif-A3G interactions: Validation (AID 588379); note: 0% is about no effect
Sequence of DNA dC->dU-editing enzyme APOBEC-3G (Homo sapiens) (Q9HC16 whole entry, looked up): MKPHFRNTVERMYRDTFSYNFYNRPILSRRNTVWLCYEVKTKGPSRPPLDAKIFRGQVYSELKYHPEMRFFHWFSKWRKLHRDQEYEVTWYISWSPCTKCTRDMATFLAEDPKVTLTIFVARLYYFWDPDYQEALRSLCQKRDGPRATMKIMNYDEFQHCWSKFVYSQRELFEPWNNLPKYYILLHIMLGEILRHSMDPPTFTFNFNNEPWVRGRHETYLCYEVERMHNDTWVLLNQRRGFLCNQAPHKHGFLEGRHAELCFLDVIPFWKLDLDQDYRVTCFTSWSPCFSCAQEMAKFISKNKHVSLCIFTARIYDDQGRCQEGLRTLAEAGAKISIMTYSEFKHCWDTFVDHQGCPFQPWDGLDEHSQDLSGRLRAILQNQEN
Summary of the method: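 HeLa cells stably expressing Vif and A3G-eYFP, 700 cells/well, incubated overnight at 37 deg C, then exposed to compound overnight at 37 deg C. Inhibition of Vif-mediated degradation read as increased yellow fluorescence (Ex 488/Em 500-530) by laser-scanning cytometry.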

[5] = target: Cytochrome P450 1A2 (Homo sapiens) (UniProt P05177); test: p450-cyp1a2 (AID 410; calls by dose curve; note: potency is the fitted concentration of half-maximal effect;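 for activity change, negative = inhibition: -100% = full effect of reference inhibitor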)
Sequence of Cytochrome P450 1A2 (Homo sapiens) (P05177 whole entry, looked up): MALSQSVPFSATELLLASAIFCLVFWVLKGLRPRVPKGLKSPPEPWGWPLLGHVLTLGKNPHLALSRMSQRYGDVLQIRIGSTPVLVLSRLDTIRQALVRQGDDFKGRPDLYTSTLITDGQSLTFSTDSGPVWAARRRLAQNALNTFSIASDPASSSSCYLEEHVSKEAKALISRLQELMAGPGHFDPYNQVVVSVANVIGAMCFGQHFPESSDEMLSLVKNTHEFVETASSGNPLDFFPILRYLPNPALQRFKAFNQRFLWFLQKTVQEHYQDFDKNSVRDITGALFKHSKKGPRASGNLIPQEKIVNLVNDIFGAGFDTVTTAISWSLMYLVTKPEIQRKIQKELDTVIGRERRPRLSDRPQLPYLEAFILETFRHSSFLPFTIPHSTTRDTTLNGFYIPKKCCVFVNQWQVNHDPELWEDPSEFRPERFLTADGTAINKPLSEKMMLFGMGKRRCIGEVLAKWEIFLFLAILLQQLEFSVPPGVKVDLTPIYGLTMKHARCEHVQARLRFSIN
Summary of the method: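 Human CYP1A2 (20nM) demethylated Luciferin-ME at its Km (100uM) in 100mM KPO4. After 10 min compound preincubation, NADPH regeneration ran the reaction 60 min at room temperature. Luciferin was read by luminescence, normalized to 57 uM furafylline.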

[6] = target: Glucocorticoid receptor (Homo sapiens) (UniProt P04150); test: GR-GFP Redistribution (AID 450;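 active = compounds whose dose series gives a full or clear partial fitted curve of increased nuclear translocation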; note: potency is the fitted concentration of half-maximal effect); settings: U2OS GR-GFP nuclear translocation, laser cytometry, 2 h
Sequence of Glucocorticoid receptor (Homo sapiens) (P04150 whole entry, looked up, the tested form may be a part): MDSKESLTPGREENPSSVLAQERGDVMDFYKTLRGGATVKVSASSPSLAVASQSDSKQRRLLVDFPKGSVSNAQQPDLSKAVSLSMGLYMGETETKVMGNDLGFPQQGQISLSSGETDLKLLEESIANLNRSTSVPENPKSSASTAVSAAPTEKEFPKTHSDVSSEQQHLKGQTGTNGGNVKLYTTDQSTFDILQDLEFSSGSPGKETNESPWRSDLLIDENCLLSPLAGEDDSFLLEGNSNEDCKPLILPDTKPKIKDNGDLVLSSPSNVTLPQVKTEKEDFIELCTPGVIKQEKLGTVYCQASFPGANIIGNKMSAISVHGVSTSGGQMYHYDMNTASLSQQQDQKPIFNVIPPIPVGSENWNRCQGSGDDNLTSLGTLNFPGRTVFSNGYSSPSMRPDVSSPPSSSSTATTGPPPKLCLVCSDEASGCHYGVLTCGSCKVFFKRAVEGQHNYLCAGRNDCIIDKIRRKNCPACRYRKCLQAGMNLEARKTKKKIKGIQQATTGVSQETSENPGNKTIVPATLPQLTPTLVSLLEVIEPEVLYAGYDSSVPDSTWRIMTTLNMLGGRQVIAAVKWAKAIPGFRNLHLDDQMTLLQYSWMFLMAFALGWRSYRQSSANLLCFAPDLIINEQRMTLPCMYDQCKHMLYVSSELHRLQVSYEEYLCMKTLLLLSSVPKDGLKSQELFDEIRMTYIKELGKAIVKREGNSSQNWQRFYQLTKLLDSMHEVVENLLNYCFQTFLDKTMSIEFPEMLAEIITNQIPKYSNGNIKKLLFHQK

[7] = target: Glucocorticoid receptor (Homo sapiens) (UniProt P04150); test: GR-EFC Redistribution (AID 451; calls by dose curve; note: potency is the fitted concentration of half-maximal effect); settings: CHO-K1 GR-EFC translocation, beta-gal luminescence, 2 h
Summary of the method: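 CHO-K1 cells stably expressing nuclear-localized β-gal enzyme acceptor and GR fused C-terminally to the enzyme donor fragment; ligand-driven nuclear translocation restores β-gal by complementation. Compounds titrated up to 46 uM final, 2 h at 37 °C; luminescence read.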

[8] = target: Mitogen-activated protein kinase 10 (Mus musculus) (UniProt Q61831); test: JNK3 AlphaScreen Assay (AID 530; active = well fitted curve in either direction with a large enough effect, not every such curve was filed as active;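 note: kinase came from lysate of stimulated human HepG2 cells; signal reports phosphorylation of biotinylated GST-cJun 1-79 at Ser73 with 10 µM ATP; % is set by controls: 0 for no effect and ±100 for the full control effect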)
Summary of the method: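 JNK3 came from HepG2 lysates pre-activated with IL-1beta and TNF-alpha and phosphorylated biotinylated GST-cJun (1-79) at 10 uM ATP, pH 7.6, room temperature. Compounds were titrated. AlphaScreen signal used anti-phospho-cJun (Ser73) antibody.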

[9] = target: 3',5'-cyclic-AMP phosphodiesterase 4B (Homo sapiens) (UniProt Q07343); test: qHTS Assay for Inhibitors of PDE-IV (AID 607; active = well fitted activation curve with a large enough effect in the main read-out, with a control signal flat, not every such curve was filed as active; note: % of control where 0% means no effect)
Sequence of 3',5'-cyclic-AMP phosphodiesterase 4B (Homo sapiens) (Q07343 whole entry, looked up): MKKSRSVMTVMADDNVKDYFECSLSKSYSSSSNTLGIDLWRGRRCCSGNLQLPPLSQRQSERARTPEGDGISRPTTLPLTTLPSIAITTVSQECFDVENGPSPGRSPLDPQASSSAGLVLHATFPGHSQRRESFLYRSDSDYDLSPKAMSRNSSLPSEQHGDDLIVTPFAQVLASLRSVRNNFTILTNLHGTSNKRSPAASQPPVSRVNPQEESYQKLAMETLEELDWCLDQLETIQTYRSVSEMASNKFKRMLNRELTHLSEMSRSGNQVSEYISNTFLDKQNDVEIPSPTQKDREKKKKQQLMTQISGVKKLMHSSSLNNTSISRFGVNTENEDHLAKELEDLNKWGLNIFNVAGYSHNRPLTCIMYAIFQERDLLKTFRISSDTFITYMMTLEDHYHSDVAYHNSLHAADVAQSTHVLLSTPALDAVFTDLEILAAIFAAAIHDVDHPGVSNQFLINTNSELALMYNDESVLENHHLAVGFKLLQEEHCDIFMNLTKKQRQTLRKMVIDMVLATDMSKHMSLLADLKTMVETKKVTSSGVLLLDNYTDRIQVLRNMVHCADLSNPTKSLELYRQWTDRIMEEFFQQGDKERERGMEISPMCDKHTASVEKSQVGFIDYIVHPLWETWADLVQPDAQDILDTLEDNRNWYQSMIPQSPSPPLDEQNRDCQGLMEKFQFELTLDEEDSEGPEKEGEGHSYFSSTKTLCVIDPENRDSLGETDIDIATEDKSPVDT
Summary of the method: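 Live HEK293 cells with a modified cyclic nucleotide-gated (CNG) channel report intracellular cAMP via membrane-potential dye fluorescence (ex 535/em 590 nm). Endogenous PDE-IV was targeted. Compounds were tested at up to 22.9 uM final; RO 20-1724 100 uM served as control.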

[10] = target: ATP-dependent 6-phosphofructokinase (Trypanosoma brucei brucei) (UniProt O15648); test: qHTS Assay to Find Inhibitors of T. brucei phosphofructokinase: hit validation (AID 492961);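 note: luminescence reports ADP formed as PFK phosphorylates fructose-6-phosphate with ATP; % is set by controls: 0 for no effect and ±100 for the full control effect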
Sequence of ATP-dependent 6-phosphofructokinase (Trypanosoma brucei brucei) (O15648 whole entry, looked up): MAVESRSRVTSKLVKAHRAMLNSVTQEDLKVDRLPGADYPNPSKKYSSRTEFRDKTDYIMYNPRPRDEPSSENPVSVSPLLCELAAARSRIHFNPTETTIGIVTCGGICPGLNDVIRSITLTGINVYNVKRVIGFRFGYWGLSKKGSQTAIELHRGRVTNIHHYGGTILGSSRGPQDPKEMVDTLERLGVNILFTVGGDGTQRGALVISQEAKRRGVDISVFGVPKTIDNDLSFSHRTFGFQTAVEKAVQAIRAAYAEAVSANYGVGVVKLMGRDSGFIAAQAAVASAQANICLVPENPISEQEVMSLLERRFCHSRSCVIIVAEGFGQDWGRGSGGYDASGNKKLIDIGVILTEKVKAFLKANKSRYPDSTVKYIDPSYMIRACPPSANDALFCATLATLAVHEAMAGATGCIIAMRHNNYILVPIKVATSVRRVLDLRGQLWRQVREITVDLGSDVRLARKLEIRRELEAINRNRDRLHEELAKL
Summary of the method: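 PFK 1.25 nM, F6P 0.5 mM, ATP 0.1 mM, MgCl2 5 mM, 0.1 M TEA pH 8.0, Tween20 0.01%, BSA 0.1%; 45 min RT. ADP-Glo two-step detection, luminescence. qHTS titration; curve fitting with curve-class categorization.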

[11] = target: Luciferin 4-monooxygenase (Photinus pyralis) (UniProt P08659); test: Biochemical firefly luciferase enzyme assay for NPC (AID 624030);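 note: purified P. pyralis luciferase at 10 nM with luciferin and ATP substrate; 0% = DMSO and -100% = full luciferase inhibition by PTC124 control; nearly all actives have a fitted effect of over 70% in size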
Sequence of Luciferin 4-monooxygenase (Photinus pyralis) (P08659 whole entry, looked up): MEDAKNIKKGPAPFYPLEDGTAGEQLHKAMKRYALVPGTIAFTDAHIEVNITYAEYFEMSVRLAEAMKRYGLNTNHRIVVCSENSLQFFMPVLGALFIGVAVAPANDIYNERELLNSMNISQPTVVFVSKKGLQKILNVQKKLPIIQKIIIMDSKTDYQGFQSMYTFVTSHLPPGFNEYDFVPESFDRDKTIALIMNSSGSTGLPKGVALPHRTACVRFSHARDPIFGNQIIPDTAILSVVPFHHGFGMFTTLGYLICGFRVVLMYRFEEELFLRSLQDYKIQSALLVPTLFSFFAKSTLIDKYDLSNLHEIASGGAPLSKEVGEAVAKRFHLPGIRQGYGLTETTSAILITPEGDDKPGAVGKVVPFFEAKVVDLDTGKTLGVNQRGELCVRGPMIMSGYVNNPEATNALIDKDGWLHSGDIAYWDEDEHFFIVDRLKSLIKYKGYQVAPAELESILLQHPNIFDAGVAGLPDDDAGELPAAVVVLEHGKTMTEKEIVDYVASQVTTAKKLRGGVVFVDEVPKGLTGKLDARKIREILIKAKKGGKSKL
Summary of the method: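 Counter-screen for direct inhibition of the luciferase enzyme by approved-drug library compounds, run at 10 nM enzyme in 50 mM Tris acetate (final). Luminescence was read within 5 min of enzyme-buffer addition and normalized to PTC124 versus DMSO (0%).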

[12] = qHTS profiling for inhibitors of Plasmodium falciparum proliferation (AID 504749); note: nearly all actives have a fitted effect of over 60% in size; note: potency is the fitted concentration of half-maximal effect;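 for activity, negative = inhibition: 0% = DMSO vehicle and full inhibition = artemisinin control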; settings: P. falciparum in erythrocytes, SYBR Green DNA, 72 h
Summary of the method: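 P. falciparum-infected erythrocytes (0.3% parasitemia, 2.5% hematocrit final) were exposed to compounds for 72 h at 37 C in 5% CO2, then lysed with SYBR Green buffer overnight at room temperature; parasite DNA fluorescence was normalized to artemisinin and DMSO controls.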

[13] = target: Cytochrome P450 3A4 (Homo sapiens) (UniProt P08684); test: qHTS Assay for Activators of Cytochrome P450 3A4 (AID 885); note: nearly all actives have a fitted effect of over 65% in size
Summary of the method: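 Quantitative HTS format: compounds preincubated with 20nM human CYP3A4 and Luciferin-PPXE substrate at KM, reaction started by NADPH regeneration, stopped after 60 min, luciferase luminescence read 20 min later.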

[14] = Confirmation and Secondary Assay for Modulators of Hemoglobin Beta Chain Splicing at IVS2 705 locus (AID 930);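 note: HeLa cells stably expressing the EGFP-705 splicing reporter; GFP fluorescence per well restored by corrected splicing of the IVS2-705 intron in EGFP; % of control where 0% means no effect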
Summary of the method: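 Read-out: total peak GFP fluorescence per well (488 nm excitation, 500-520 nm emission) by laser-scanning cytometry. Cells: HeLa EGFP-705 splicing reporter, 2 days compound exposure in Optimem/2% FCS.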

[15] = Stat Signaling Pathway (AID 446; active = well fitted curve in either direction with a large enough effect, not every such curve was filed as active;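 note: ME-180 cervical cancer cells given 40 pM IL-6 alongside compound; SIE-controlled beta-lactamase reporter measured as 460/530 nm FRET emission ratio; % is set by controls: 0 for no effect and ±100 for the full control effect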)
Summary of the method: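 IL-6/STAT signaling read in ME-180 cells via an SIE beta-lactamase reporter. Stimulus was 40 pM IL-6 (its AC50) for 5 hrs, so both activation and inhibition register.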

[16] = measured here: cell count channel max response
[17] = measured here: lipid channel max response

Q: Which results are given for `C[C@]1(C(=O)O)CCC[C@]2(C)c3cc(O)ccc3CC[C@@H]12`?
A: Potency [1]: inactive; activity change, negative = inhibition ([2]; at 57.5 µM (top of the series)): -6.36% (inactive); max response [2, 16]: -21.1%; max response [2, 17]: -24.8%; Potency [3]: inactive; outcome [4]: inactive

Q: With `COc1cc2c(c(OC)c1OC)-c1ccc(O)c(=O)cc1[C@@H](NC(C)=O)CC2` as the molecule, how does the Potency [5] read?
A: Its Potency is “inactive”.

Q: And the Potency [6]?
A: The Potency was > 46 µM (inactive).

Q: And the Potency [7]?
A: Its Potency is > 46 µM (inactive).

Q: And the outcome [8]?
A: The outcome was “inactive”.

Q: And the Potency [1]?
A: Its Potency is “inactive”.

Q: What about the activity change, negative = inhibition ([2]; at 57.5 µM (top of the series)) of the same molecule?
A: Its activity change, negative = inhibition is 3.54% (inactive).

Q: And the max response [2, 16]?
A: The max response was 16.1%.

Q: And the max response [2, 17]?
A: Its max response is 20.6%.

Q: What does the source list for `O=c1ccc2cc(O[C@H]3O[C@@H](CO)[C@@H](O)[C@@H](O)[C@@H]3O)c(O)cc2o1`?
A: Potency [6]: > 20.6 µM (inactive); Potency [7]: > 20.6 µM (inactive); outcome [8]: inactive; Potency [9]: inactive; activity change, negative = inhibition ([2]; at 25.7 µM (top of the series)): -1.03% (inactive); max response [2, 16]: 1.01%; max response [2, 17]: 0.833%; Potency [10]: inactive; Potency [3]: inactive; Potency [11]: inactive; activity, negative = inhibition ([12]; at 12.8 µM (top of the series), parasite line A): 3.87% (inactive); activity, negative = inhibition ([12]; at 12.8 µM (top of the series), parasite line B): -4.9% (inactive)

Q: For `O=C1C=C2C=CC3C[C@@]2(O1)C1CCCCN31` (stereo partly drawn), which Potency [13] is on record?
A: Its Potency is “inactive”.

Q: What about the Potency [14] of the same molecule?
A: Its Potency is “inactive”.

Q: And the activity change, negative = inhibition ([2]; at 57.5 µM (top of the series))?
A: Its activity change, negative = inhibition is 4.29% (inactive).

Q: And the max response [2, 16]?
A: The max response was 5.82%.

Q: And the max response [2, 17]?
A: Its max response is 10.8%.

Q: What about the Potency [10] of the same molecule?
A: The Potency was “inactive”.

Q: And the Potency [3]?
A: Its Potency is “inactive”.

Q: And the Potency [11]?
A: Its Potency is “inactive”.

Q: What about the Potency ([12]; parasite line A) of the same molecule?
A: The Potency was 11.2 µM (active).

Q: And the Potency ([12]; parasite line B)?
A: Its Potency is 8.91 µM (active).

Q: Which results are given for `CC(C)(O)[C@@H]1C2OC(=O)[C@@H]1[C@]1(O)C[C@H]3O[C@]34C(=O)O[C@H]2[C@]14C`?
A: activity change, negative = inhibition ([2]; at 57.5 µM (top of the series)): 5.46% (inactive); max response [2, 16]: 3.27%; max response [2, 17]: 5.39%; Potency [3]: inactive; outcome [4]: inactive

Q: Which results are given for `CNC(C)[C@@H](O)c1ccccc1` (stereo partly drawn)?
A: Potency [14]: inactive; activity change, negative = inhibition ([2]; at 57.5 µM (top of the series)): -6.91% (inactive); max response [2, 16]: 19.3%; max response [2, 17]: 12.8%; Potency [10]: inactive; Potency [11]: inactive; activity, negative = inhibition ([12]; at 28.7 µM (top of the series), parasite line A): -2.9% (inactive); activity, negative = inhibition ([12]; at 28.7 µM (top of the series), parasite line B): -5.29% (inactive)

Q: With `CC(CCC(=O)O)C1CCC2C3CC[C@H]4CC(O)CC[C@@]4(C)C3CC[C@@]12C` (stereo partly drawn) as the molecule, how does the activity change, negative = inhibition ([2]; at 57.5 µM (top of the series)) read?
A: Its activity change, negative = inhibition is -0.0455% (inactive).

Q: What about the max response [2, 16] of the same molecule?
A: The max response was 5.89%.

Q: What about the max response [2, 17] of the same molecule?
A: Its max response is 10.6%.

Q: What about the Potency [3] of the same molecule?
A: Its Potency is 79.4 µM (active).

Q: Which Potency [13] does the source give for `C=C[C@H]1CN2CC[C@H]1C[C@H]2c1[nH]c2ccccc2c1CCO` here?
A: Its Potency is “inactive”.

Q: And the activity change, negative = inhibition ([2]; at 57.5 µM (top of the series))?
A: Its activity change, negative = inhibition is 2.01% (inactive).

Q: And the max response [2, 16]?
A: Its max response is -5.69%.

Q: What about the max response [2, 17] of the same molecule?
A: Its max response is -2.67%.

Q: What about the Potency [3] of the same molecule?
A: Its Potency is “inactive”.

Q: What about the outcome [4] of the same molecule?
A: Its outcome is “inactive”.

Q: With `COc1cc2c(c(OC)c1OC)-c1ccc(OC)c(=O)cc1[C@H](NC(C)=O)CC2` as the molecule, how does the activity change, negative = inhibition ([2]; at 25.7 µM (top of the series)) read?
A: Its activity change, negative = inhibition is -7.92% (inactive).

Q: What about the max response [2, 16] of the same molecule?
A: Its max response is -13.6%.

Q: What about the max response [2, 17] of the same molecule?
A: The max response was -22.5%.

Q: And the Potency [3]?
A: The Potency was “inactive”.

Q: What does the source list for `C[C@@]12CC[C@H]3[C@@H](CC[C@]4(O)C[C@H](O)CC[C@@]34C=O)[C@]1(O)CC[C@@H]2C1=CC(=O)OC1`?
A: outcome [15]: inactive; Potency [6]: > 20.6 µM (inactive); Potency [7]: > 20.6 µM (inactive); activity change, negative = inhibition ([2]; at 25.7 µM (top of the series)): -0.542% (inactive); max response [2, 16]: 6.59%; max response [2, 17]: 6.37%; Potency [3]: inactive

Q: Which Potency [5] does the source give for `c1cncc([C@H]2CCCCN2)c1` here?
A: Its Potency is 0.1 µM (active).

Q: And the Potency [6]?
A: Its Potency is > 46 µM (inactive).

Q: And the Potency [7]?
A: The Potency was > 46 µM (inactive).

Q: What about the outcome [8] of the same molecule?
A: Its outcome is “inactive”.

Q: And the activity change, negative = inhibition ([2]; at 57.5 µM (top of the series))?
A: The activity change, negative = inhibition was 0.698% (inactive).

Q: And the max response [2, 16]?
A: Its max response is 18.4%.

Q: And the max response [2, 17]?
A: The max response was 19.6%.

Q: What about the outcome [4] of the same molecule?
A: The outcome was “inactive”.
